Data as given in PubChem BioAssay.
Activity calls are given as the source filed them. Cut-off read from the data, not from the text of the source: active = fold change permeability below about 0.7 or above about 1.3; inactive = in between. Residues, ends and D or L forms follow the SMILES beside them. *: point of attachment. Cbz = O=C(OCc1ccccc1)*

Experiment: compounds altering in vitro BBB leakiness – cell-based, FITC-avidin fluorescence, HTS, primary screen (AID 1963498); note: test concentration not given here
Settings: brain endothelial barrier, actives lie on both sides

SMILES | fold change permeability
Cn1c(=O)c2[nH]c(-c3ccc(S(=O)(=O)O)cc3)nc2n(C)c1=O | 1 (inactive)
COC(=O)C1=C(C)NC(C)=C([N+](=O)[O-])C1c1ccccc1C(F)(F)F (centres undefined) | 1.1 (inactive)
Clc1ccc2nsnc2c1NC1=NCCN1 | 1.9 (active)
COCC(=O)O[C@]1(CCN(C)CCCc2nc3ccccc3[nH]2)CCc2cc(F)ccc2[C@@H]1C(C)C | 1.5 (active)
COc1cc(CNC(=O)CCCCCCC(C)C)ccc1O | 0.7 (active)
CNCCC=C1c2ccccc2CCc2ccccc21 | 1 (inactive)
CC(=O)OCC(=O)[C@@]1(O)CC[C@H]2[C@@H]3CCC4=CC(=O)CC[C@]4(C)[C@H]3C(=O)C[C@@]21C | 0.9 (inactive)
COc1ccccc1CN[C@H]1CCCN[C@H]1c1ccccc1 | 0.7 (active)
Oc1cc2c(cc1O)CN(C(=S)NCCc1ccc(Cl)cc1)CCC2 | 1.8 (active)
O=NN(CCCl)C(=O)NCCCl | 1 (inactive)
O=C(O)Cc1c[nH]c2ccc(O)cc12 | 1.1 (inactive)
CN(C)CCOC(=O)COc1ccc(Cl)cc1 | 0.9 (inactive)
O=c1[nH]c2ccccc2c2ccccc12 | 1 (inactive)
CS(=O)(=O)c1ccc(C2=C(c3ccccc3)C(=O)OC2)cc1 | 0.8 (inactive)
Brc1c(Br)c(Br)c2[nH]cnc2c1Br | 1.2 (inactive)
COC(=O)Nc1nc2ccc(C(=O)c3cccs3)cc2[nH]1 | 1.4 (active)
O=C1CCCC(=O)C1C(=O)c1ccc(C(F)(F)F)cc1[N+](=O)[O-] | 0.9 (inactive)
CN(C)CCCC1(c2ccc(F)cc2)OCc2cc(C#N)ccc21 (centres undefined) | 0.9 (inactive)
O=C(O)c1ccccc1Nc1ccccc1 | 1 (inactive)
NC(=O)c1cn(Cc2c(F)cccc2F)nn1 | 0.9 (inactive)

SMILES | fold change permeability
CC(=O)[C@@]1(O)CC[C@H]2[C@@H]3CCC4=CC(=O)CC[C@]4(C)[C@H]3CC[C@@]21C | 1 (inactive)
C[C@H]1CC(=O)Nc2cc(C(=O)NCCC3CC3)ccc2N1C(=O)N1CC2CC2C1 (some centres undefined) | 1.1 (inactive)
Nc1ccc(-c2ccc3ncc4ccc(=O)n(-c5cccc(C(F)(F)F)c5)c4c3c2)cn1 | 1.3 (active)
c1ccc([C@H]2CN3CCSC3=N2)cc1 | 1.5 (active)
O=C(O)c1cc2cc(F)ccc2[nH]1 | 1.2 (inactive)
Nc1nc2[nH]cc(CCc3ccc(C(=O)N[C@@H](CCC(=O)O)C(=O)O)cc3)c2c(=O)[nH]1 | 0.9 (inactive)
O=C1Cc2c([nH]c3ccc(Br)cc23)-c2ccccc2N1 | 0.7 (active)
CC1=C(/C=C/C(C)=C/C=C/C(C)=C/C(=O)O)C(C)(C)CCC1 | 1.3 (active)
O=c1c(-c2ccc(O)cc2)coc2cc(O)cc(O)c12 | 0.8 (inactive)
O=C1NC(=O)/C(=C/c2ccc(-c3ccc(F)cc3O)o2)S1 | 1 (inactive)
CC(=O)/C=C1\C(=O)N(C)c2ccccc21 | 1.2 (inactive)
COc1cc(C[C@H](C)[C@H](C)Cc2ccc3c(c2)OCO3)ccc1O | 1.7 (active)
Cc1cc(Cn2cnc3c2C[C@@H](C(=O)O)N(C(=O)C(c2ccccc2)c2ccccc2)C3)ccc1N | 1 (inactive)
O=C1CN2Cc3c(ccc(Cl)c3Cl)N=C2N1 | 1.1 (inactive)
N[C@H](C(=O)O)c1cc(O)cc(O)c1 | 1.2 (inactive)
c1ccc2c(c1)CCCC2C1=NCCN1 (centres undefined) | 0.7 (active)
Cc1cc(NC(=O)Nc2ccc3c(ccn3C)c2)sn1 | 1.2 (inactive)
CC(C)c1ccc2oc3nc(N)c(C(=O)O)cc3c(=O)c2c1 | 1 (inactive)
CC(C)[C@H](NC(=O)OCc1ccccc1)C(=O)N[C@H](C=O)Cc1ccccc1 (Cbz-Val-Phe-aldehyde) | 1.4 (active)
